A collection of fitness landscapes (doi:10.1016/j.celrep.2020.107928)
In all, about 81,000 sequences were measured (“one-hybrid fitness for binding parS DNA”: median about -0.17, highest 2% from about 0.51 on). Shown is part of a subset that was picked to be rich in the highest values.

B1: Caulobacter ParB omega fusion; a variant is named by its letters at X, in order, B8GW30 (parent)
chain: MESVVVGEPGMSEGRRGLGRGLSALLGEVDAAPAQAPGEQLGGSREAPIEILQRNPDQPRRTFREEDLEDLSNSIREKGVLQPILVRPSPDTAGEYQIVAGERAWRAAQRAGLKTVPIMVRELDDLAVLEIGIIENVQRADLNVLEEALSYKVLMEKFERTQENIAQTIGKSXSHVANXMRLLXLPDEVQSYLVSGELTAXHARAIAAAADPVALAKQIIEGGLSVRETEALARKAPNLSAGKSKGGRPPRVKDTDTQALESDLSSVLGLDVSIDHRGSTGTLTITYATLEQLDDLCNRLTRGI

Variants of: B1
Assay: one-hybrid fitness for binding parS DNA (scaled: cognate 1, non-cognate 0); higher = stronger binding
Conditions: with parS DNA site
Summary of the method: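 Selection: bacterial one-hybrid in E. coli USO, HIS3 reporter with the site 19 bp from the promoter, 48 hours at 37°C on M9-minus-histidine plus 0.1 mM IPTG and 5 mM 3-AT. Libraries were Caulobacter ParB with four randomised specificity codons, sequenced on Illumina before and after selection. Fitness is the rescaled log change in variant-to-wild-type read ratio, anchored to the cognate and non-cognate sites.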

Variant	one-hybrid fitness for binding parS DNA
PNWL	≤ 0.2
PCED	≤ 0.2
HNST	≤ 0.2
SHDR	≤ 0.2
PGRS	≤ 0.2
GDYR	≤ 0.2
GWST	≤ 0.2
QTYA	≤ 0.2
NGRC	≤ 0.2
RWCM	≤ 0.2
RWWG	0.641
RWDG	0.616
RWDF	≤ 0.2
RWCG	0.688
RWWR	≤ 0.2
RWQG	0.741
RWDK	≤ 0.2
RWCR	≤ 0.2
RWQM	≤ 0.2
RWWY	≤ 0.2
RWQK	≤ 0.2
QCIG	≤ 0.2
ILHY	≤ 0.2
PETC	≤ 0.2
RDAC	≤ 0.2

Variant	one-hybrid fitness for binding parS DNA
CSPC	≤ 0.2
WCDG	≤ 0.2
TEMT	≤ 0.2
QRMV	≤ 0.2
PGQN	≤ 0.2
RFNK	0.203
YQGC	≤ 0.2
RRVC	0.673
RRKQ	≤ 0.2
RRKR	≤ 0.2
RRKC	0.649
PLTK	≤ 0.2
INSY	≤ 0.2
ENFG	≤ 0.2
RTWN	0.461
RTYK	≤ 0.2
RTRT	0.747
RTYT	0.952
RTRD	≤ 0.2
RTQQ	≤ 0.2
RTYR	≤ 0.2
RTWH	0.254
RTQT	0.925
RTQM	0.352
RTRK	≤ 0.2

Variant	one-hybrid fitness for binding parS DNA
RTWT	0.916
RGTV	≤ 0.2
KKRF	≤ 0.2
SRPQ	≤ 0.2
ITEL	≤ 0.2
RTGP	≤ 0.2
RTSF	0.246
RTGR	≤ 0.2
RTGT	0.912
RTSK	≤ 0.2
RTST	0.91
TRWL	≤ 0.2
HSDW	≤ 0.2
HVPD	≤ 0.2
GQVR	≤ 0.2
FGAG	≤ 0.2
NLVS	≤ 0.2
RHKK	≤ 0.2
RHVT	0.637
RHKT	0.745
RHVK	≤ 0.2
RHKF	0.255
RHVM	≤ 0.2
TMRL	≤ 0.2
CWHG	0.244

Variant	one-hybrid fitness for binding parS DNA
MPLG	≤ 0.2
YPFR	≤ 0.2
RTVG	0.979
RTVD	≤ 0.2
RTKG	0.872
RTVH	≤ 0.2
RTKN	0.441
RTKR	≤ 0.2
KCHG	≤ 0.2
GQFL	≤ 0.2
PQKC	≤ 0.2
NWQS	≤ 0.2
RRFN	0.314
RRAH	≤ 0.2
RRFP	≤ 0.2
RRFH	≤ 0.2
RRAS	0.652
RRAD	≤ 0.2
RRAN	0.583
RRFS	0.743
RCAN	0.477
MEPC	≤ 0.2
GRGV	≤ 0.2
MVCR	≤ 0.2
PWNF	≤ 0.2

Variant	one-hybrid fitness for binding parS DNA
ATEL	≤ 0.2
REGS	≤ 0.2
FMKF	≤ 0.2
IDST	≤ 0.2
HFES	≤ 0.2
QITI	≤ 0.2
LTWC	≤ 0.2
ADCT	≤ 0.2
ENNV	≤ 0.2
DYSL	≤ 0.2
RPCY	≤ 0.2
RSCY	0.47
RMCY	0.509
RCCY	0.526
WWVS	≤ 0.2
TIHD	≤ 0.2
VITG	≤ 0.2
YPSN	≤ 0.2
RLIG	0.934
RLPP	≤ 0.2
RLPG	0.755
RLIK	≤ 0.2
RLIY	0.437
RLPH	≤ 0.2
NLNR	≤ 0.2

Variant	one-hybrid fitness for binding parS DNA
YYRR	≤ 0.2
VLMH	≤ 0.2
LVRM	≤ 0.2
KHKS	≤ 0.2
DGAP	≤ 0.2
RWTQ	≤ 0.2
RWTD	≤ 0.2
RWTR	≤ 0.2
RWTY	0.37
RWTF	≤ 0.2
RWTN	0.338
RWTP	≤ 0.2
RWTT	0.705
RWTG	0.824
RWTS	0.956
RWTC	0.79
RWTH	≤ 0.2
SCKV	≤ 0.2
RMTE	≤ 0.2
EKPG	≤ 0.2
PAYN	≤ 0.2
HTMF	≤ 0.2
AKDP	≤ 0.2
FKSC	≤ 0.2
TTMG	≤ 0.2

Variant	one-hybrid fitness for binding parS DNA
PSRP	≤ 0.2
QMFV	≤ 0.2
YLKH	0.358
HKTR	≤ 0.2
KKHM	≤ 0.2
DLHA	≤ 0.2
RWHA	0.378
RCHA	0.626
RDHA	≤ 0.2
RNHA	0.438
RAHA	0.613
RPHA	≤ 0.2
RSHA	0.592
RLHA	0.592
RGHA	0.238
NAHA	≤ 0.2
LRPS	≤ 0.2
RCFW	0.256
MCTC	≤ 0.2
CVPM	≤ 0.2
SGES	≤ 0.2
ADNQ	≤ 0.2
SFPL	≤ 0.2
TQVG	≤ 0.2
TFSM	≤ 0.2

Variant	one-hybrid fitness for binding parS DNA
PVIS	≤ 0.2
AFHA	≤ 0.2
DMHA	≤ 0.2
RFHA	0.53
PFHA	≤ 0.2
RTHA	0.61
RMHA	0.603
DTHA	≤ 0.2
RHHA	0.526
NTHA	≤ 0.2
VHWV	≤ 0.2
CRAC	≤ 0.2
QHLA	≤ 0.2
DKPG	≤ 0.2
IKTN	≤ 0.2
AQFC	≤ 0.2
TGAE	≤ 0.2
RVFG	0.993
RVFP	≤ 0.2
RVAY	0.464
RVAG	0.999
RVFK	≤ 0.2
RVAM	0.329
